Source: PubChem BioAssay
Rows were chosen to be rich in hits. Some 2.7% of all compounds tested hit in one or more screens of this group.
12-LOX inh: blocks human arachidonate 12S-lipoxygenase; P18054; purified 12hLO, xylenol orange hydroperoxide absorbance; Potency, µM (doses to about 108 µM), for inactives: top-dose activity change, negative = inhibition, actives largely listed as inhibitors; actives 1.1% (n = 580,000); note: potency is the fitted concentration of half-maximal effect; % is set by controls: 0 for no effect and ±100 for the full control effect
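Hydroperoxide product was detected by ferrous iron/xylenol orange as the 573 to 405 nm absorbance ratio. Arachidonic acid at 40 uM (final) was turned over for 30 min at room temperature by 150 nM human 12hLO, pH 7.0 Hepes buffer, after 15 min compound preincubation.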
IDH1 R132H inh: blocks human mutant IDH1 R132H enzyme; O75874; IDH1-R132H enzyme, NADPH consumption, diaphorase/resazurin fluorescence; Potency, µM (highest dose often 76.6 µM), without a hit: at the highest dose activity change, negative = inhibition, most hits filed as inhibitors; actives 0.093% (n = 390,000); note: potency is the fitted concentration of half-maximal effect; % is set by controls: 0 for no effect and ±100 for the full control effect; nearly all actives have a fitted effect of over 65% in size
Target sequence (O75874 whole entry R132H, stated change not applied): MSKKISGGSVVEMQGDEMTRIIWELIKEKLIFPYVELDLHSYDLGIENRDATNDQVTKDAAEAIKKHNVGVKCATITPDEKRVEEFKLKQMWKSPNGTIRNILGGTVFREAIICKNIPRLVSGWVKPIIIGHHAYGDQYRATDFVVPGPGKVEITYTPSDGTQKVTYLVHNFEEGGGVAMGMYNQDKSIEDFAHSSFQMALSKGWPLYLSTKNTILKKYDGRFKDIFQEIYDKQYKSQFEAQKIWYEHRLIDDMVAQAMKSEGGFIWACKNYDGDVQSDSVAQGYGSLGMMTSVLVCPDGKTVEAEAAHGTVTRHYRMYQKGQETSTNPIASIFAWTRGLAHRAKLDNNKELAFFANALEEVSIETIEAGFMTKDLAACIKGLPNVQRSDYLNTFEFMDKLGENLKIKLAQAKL
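IDH1-R132H (0.5 ug/mL dispensed) in pH 7.5 Tris buffer was preincubated 30 min with compound, then given a substrate mix of 0.016 mM NADPH and 2 mM alpha-KG for 80 min at room temperature; remaining NADPH was read by diaphorase/resazurin fluorescence.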
A549 tox-1: counter-screen for Nrf2 inhibitors: cytotoxicity in A549 cells; Potency, µM (series often up to 46 µM), inactives show top-dose activity change, negative = cytotoxicity, most hits filed as inhibitors; A549 ARE-Fluc cells, CellTiter-Fluor viability, 18-24 h; actives 0.16% (n = 390,000); note: potency is the fitted concentration of half-maximal effect; % is set by controls: 0 for no effect and ±100 for the full control effect
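Cytotoxicity counterscreen: CellTiter-Fluor fluorescence was measured in A549 ARE_Fluc cells after 18-24 h of compound exposure in a concentration series. The subsequent BugLite luminescent read reports ARE-luciferase activity.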
LDHA block: LDHA (human) enzyme inhibition; actives 0.15% (n = 480,000); activity change, % (values are at about 110 or 230 µM); P00338; purified LDHA, NADH/diaphorase-resazurin fluorescence; hits give low values; in the data active = activity change below about -30%; inconclusive = mostly about -25% to -30%;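 note: plate controls were DMSO wells for no effect and wells without enzyme for full effect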
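Remaining NADH was detected by diaphorase (0.133 mg/mL) converting 37 µM resazurin to fluorescent resorufin, read at 0 and 20 minutes. The preceding 5-minute room-temperature reaction used 2 nM LDHA, 0.2 mM sodium pyruvate and 0.06 mM NADH at pH 7.4.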
Nrf2 block: inhibitors of Nrf2 signaling; AID 504444; actives 2.1% (n = 360,000); A549 ARE-Fluc reporter, luciferase luminescence, 18-24 h; Potency, µM (series often up to 46 µM), without a hit: at the top dose activity change, negative = inhibition, most hits filed as inhibitors; note: potency is the fitted concentration of half-maximal effect; % is set by controls: 0 for no effect and ±100 for the full control effect; nearly all actives have a fitted effect of over 60% in size
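Nrf2 function is reported as luminescence of an ARE-controlled luciferase in A549 cells. Compounds were tested at several concentrations, and a CellTiter-Fluor read on the same wells flagged cytotoxicity.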
Nrf2 activator: activators of Nrf2 (ARE) signaling. actives 0.31% (n = 410,000). Potency, µM (top dose mostly 46.1 µM), without a hit: top-dose activation, hits mostly activators. AID 624171. AREc32 ARE-luciferase reporter (MCF7-derived line), luminescence, 24 h; note: potency is the fitted concentration of half-maximal effect; % of control where 0% means no effect; nearly all actives have a fitted effect of over 65% in size
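Quantitative high-throughput format: AREc32 reporter cells, 1000 per well, received compound by pin transfer and were incubated 24 hr at 37 deg C, 5% CO2, before Steady-Glo luminescence detection.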
FLuc counter 3: blocks purified firefly luciferase in Nrf2 counterscreen; shares compounds with Nrf2 block; purified firefly luciferase, luminescence inhibition; Potency, µM (series often up to 57.5 µM), for the others: at the highest dose activity change, negative = inhibition, usual class: inhibitors; actives 4% (n = 1,400); AID 720522; note: potency is the fitted concentration of half-maximal effect; % is set by controls: 0 for no effect and ±100 for the full control effect; nearly all actives have a fitted effect of over 65% in size
A549 tox-2: toxic to A549 ARE-Fluc cells in Nrf2 counterscreen; shares compounds with Nrf2 block; A549 ARE-Fluc cells, cytotoxicity counterscreen; Potency, µM (highest dose often 46.1 µM), for the others: at the top dose activity change, negative = cytotoxicity, hits mostly inhibitors; actives 2% (n = 1,400);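 note: potency is the fitted concentration of half-maximal effect; cells exposed to compounds for 18 to 24 hours; % is set by controls: 0 for no effect and ±100 for the full control effect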
Nrf2 ARE inh: reduces Nrf2 ARE reporter signal in A549 cells | shares compounds with Nrf2 block | A549 ARE-firefly luciferase reporter, luminescence | Potency, µM (highest dose often 46.1 µM), inactives show at the highest dose activity change, negative = inhibition, usual class: inhibitors | actives 74% (n = 1,400); note: potency is the fitted concentration of half-maximal effect; % is set by controls: 0 for no effect and ±100 for the full control effect; nearly all actives have a fitted effect of over 65% in size
* = called active by the depositor; [ ] = remark or other dose. Unless noted, calls come from the whole dose curve; as a rule, active = well fitted curve in the direction sought with a large enough effect; inconclusive = small, poorly fitted or top-dose-only effect, or another doubt; inactive = no such curve, though single readings can be large; an effect the other way counts as inactive or inconclusive.

Results for COc1ccc2nc(NC(=O)c3ccccc3C(=O)O)sc2c1 ?
12-LOX inh: -9.4%; IDH1 R132H inh: 0.0%; A549 tox-1: -0.4%; LDHA block: 2.3; Nrf2 block: -15.5%; Nrf2 activator: 4.3%

What do the screens show for `O=C(Nc1nonc1NC(=O)c1cccs1)c1cccs1`?
12-LOX inh: -9.2%; IDH1 R132H inh: 2.3%; A549 tox-1: inconclusive; LDHA block: -7.6; Nrf2 block: 1.64µM*; Nrf2 activator: 6.8%; FLuc counter 3: -15.0%; A549 tox-2: -11.9%; Nrf2 ARE inh: 6.51µM*

Results for CCOc1ccc(S(=O)(=O)N(C)c2ccc(OCC(=O)Nc3nc4ccccc4s3)cc2)cc1 ?
12-LOX inh: -1.6%; IDH1 R132H inh: 4.2%; A549 tox-1: -11.8%; LDHA block: -2.7; Nrf2 block: 2.31µM*; Nrf2 activator: 3.2%; FLuc counter 3: 1.5%; A549 tox-2: -2.3%; Nrf2 ARE inh: 9.2µM*

Results for CC/C(=N/NC(=O)c1ccc2c(c1)OCO2)c1ccccc1O ?
12-LOX inh: 29.5%; IDH1 R132H inh: 2.7%; A549 tox-1: -22.1%; LDHA block: 1.1; Nrf2 block: 5.17µM*; Nrf2 activator: 0.0%; FLuc counter 3: 10.7µM*; A549 tox-2: -8.5%; Nrf2 ARE inh: -15.5%

Results for COCCCNC(=O)COc1ccc2c(-c3ccccc3)cc(=O)oc2c1 ?
12-LOX inh: 19.0%; LDHA block: 2.3

Results for COc1ccc(C(=O)C2CCCN(Cc3cnc(N4CCOCC4)s3)C2)c(OC)c1 (centres undefined) ?
12-LOX inh: -0.7%; IDH1 R132H inh: 7.6%; A549 tox-1: inconclusive; LDHA block: -0.5; Nrf2 block: 9.2µM*; Nrf2 activator: 4.0%; FLuc counter 3: 1.6%; A549 tox-2: -8.5%; Nrf2 ARE inh: -12.1%

How did O=C(O)CCCCCCCCC#CC#CCCCC[n+]1ccccc1 do in these assays?
12-LOX inh: 19.8%; LDHA block: 1.2

Results for Cc1cc2[nH]c3c(c[n+](C)c4ccccc34)c2cc1C ?
12-LOX inh: inconclusive; IDH1 R132H inh: 0.0%; A549 tox-1: inconclusive; LDHA block: -16.1; Nrf2 block: 5.8µM*; Nrf2 activator: -2.0%; FLuc counter 3: 1.2%; A549 tox-2: 6.8%; Nrf2 ARE inh: 7.31µM*

What do the screens show for `CCNS(=O)(=O)c1cc(C(=O)NC)ccc1OC`?
12-LOX inh: 17.5%; LDHA block: 2.3

How did COc1ccc(CCNC(=O)COc2ccc(N(C)S(=O)(=O)c3ccc(Cl)cc3)cc2)cc1 do in these assays?
12-LOX inh: -1.4%; IDH1 R132H inh: 10.4%; A549 tox-1: -4.3%; LDHA block: -9.4; Nrf2 block: 3.66µM*; Nrf2 activator: 3.4%; FLuc counter 3: -0.7%; A549 tox-2: -6.6%; Nrf2 ARE inh: 18.4µM*

How did CC1=[N+](C)c2c(ccc3cccnc23)C1(C)C do in these assays?
12-LOX inh: 0.6%; IDH1 R132H inh: 1.8%; A549 tox-1: inconclusive; LDHA block: 5.5; Nrf2 block: 2.06µM*; Nrf2 activator: 7.5%; FLuc counter 3: -7.8%; A549 tox-2: -2.4%; Nrf2 ARE inh: 2.59µM*

What do the screens show for `Cc1nc2ccc(NC(=O)c3ccc(Cl)c(S(=O)(=O)N(C)c4ccccc4)c3)cc2s1`?
12-LOX inh: 0.0%; IDH1 R132H inh: -5.6%; A549 tox-1: -23.4%; LDHA block: -6.2; Nrf2 block: 3.26µM*; Nrf2 activator: -0.8%; FLuc counter 3: -15.9%; A549 tox-2: -15.4%; Nrf2 ARE inh: inconclusive

How did COc1ccc(-c2noc(CSc3nnc(C)n3-c3cccc(C)c3)n2)cc1 do in these assays?
12-LOX inh: -22.7%; IDH1 R132H inh: 0.0%; A549 tox-1: -6.9%; LDHA block: 3.6; Nrf2 block: inconclusive; Nrf2 activator: 5.6%

What do the screens show for `Cc1ccc(S(=O)(=O)N2CCN(C(=O)C3CCN(c4ncnc5sc(C)c(C)c45)CC3)CC2)c(C)c1`?
12-LOX inh: 202.4%; IDH1 R132H inh: -0.4%; A549 tox-1: -10.3%; LDHA block: -2.2; Nrf2 block: 8.2µM*; Nrf2 activator: 0.3%; FLuc counter 3: 3.4%; A549 tox-2: -13.7%; Nrf2 ARE inh: 11.6µM*

How did CC(=O)Oc1ccccc1N(C(C)=O)S(=O)(=O)c1ccc2ccccc2c1 do in these assays?
12-LOX inh: -0.4%; IDH1 R132H inh: 7.5%; A549 tox-1: 12.5%; LDHA block: -12.3; Nrf2 block: -1.2%; Nrf2 activator: 0.6%

What do the screens show for `O=C(NC(=S)NCc1ccco1)c1ccccc1`?
12-LOX inh: -13.1%; IDH1 R132H inh: 3.0%; A549 tox-1: -0.2%; LDHA block: -4.0; Nrf2 block: inconclusive; Nrf2 activator: 4.7%

What do the screens show for `CN(C(=O)c1cccc(NC(=O)Cc2ccc(NC(=O)C3CCN(C(=O)CCc4ccccc4)CC3)cc2)c1)C1CCCC1`?
12-LOX inh: -0.8%

Results for COc1ccc(NC(=O)c2ccc(Cl)c(S(=O)(=O)N3CC(C)OC(C)C3)c2)cn1 (centres undefined) ?
12-LOX inh: -26.1%; IDH1 R132H inh: 3.0%; A549 tox-1: -5.0%; LDHA block: 1.3; Nrf2 block: 2.59µM*; Nrf2 activator: 3.2%; FLuc counter 3: 1.0%; A549 tox-2: -7.5%; Nrf2 ARE inh: 7.31µM*

Results for Cc1nc2ccc(NC(=O)c3cc(S(=O)(=O)N(C)c4ccccc4)ccc3Cl)cc2s1 ?
12-LOX inh: -14.8%; IDH1 R132H inh: 3.3%; A549 tox-1: -8.5%; LDHA block: -4.1; Nrf2 block: 5.17µM*; Nrf2 activator: 2.8%; FLuc counter 3: -0.1%; A549 tox-2: 2.5%; Nrf2 ARE inh: inconclusive
